Assay results taken from PubChem BioAssay (NCATS).
Records with an inconclusive call do not appear. A number with no mark means an inactive call. Calls follow the shape of the dose curve; as a rule, active = well fitted cell-killing curve with a large enough effect; inconclusive = small, poorly fitted or top-dose-only effect, or effect the other way; inactive = flat fitted curve, though single readings scatter. Where a SMILES comes first, the peptide text is derived from it. The star is where a group is joined. βNA = c1ccc2cc(N*)ccc2c1; Cbz = O=C(OCc1ccccc1)*

System: HeLa
Test: Primary qHTS to identify gynecologic anti-cancer compounds using libraries of approved drugs and bioactive compounds (AID 1345084); also: nearly all actives have a fitted effect of over 55% in size
Conditions: Gynecologic cancer cell panel viability, ATPlite luminescence, 48 h; series mostly up to 57.5 µM; activity change, negative = cytotoxicity: at the top concentration
Method in brief: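 Cell viability after 48 h drug treatment, ATPlite luminescence readout; five doses.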
% is scaled to controls: 0 for no effect and ±100 for the full control effect.

Question: Which “activity change, negative = cytotoxicity” value does the source give for C/C(=C\CCC1(C)C2CC3C(C2)C31C)C(=O)O (centres undefined) here?
Answer: -1%

Question: CCCC1=CC2=C(CO1)C(=O)C(C)(O)C(OC(=O)c1c(C)cc(OC)cc1O)C2 (centres undefined) was tested. Which “activity change, negative = cytotoxicity” value did it give?
Answer: 2.55% [at 25.3 µM]

Question: With COc1cnc(-n2cnc(C)n2)c2[nH]cc(C(=O)C(=O)N3CCN(C(=O)c4ccccc4)CC3)c12 as the compound, how does the “activity change, negative = cytotoxicity” value read?
Answer: 8.8%

Question: With CCCC/C=C\CCCCCc1cc(=O)c2ccccc2n1C as the compound, how does the “activity change, negative = cytotoxicity” value read?
Answer: -0.441% [at 38.5 µM]

Question: How did the “activity change, negative = cytotoxicity” value turn out when CCN1CCN(C(=O)N[C@@H](C(=O)N[C@@H]2C(=O)N3[C@@H]2SC(C)(C)[C@@H]3C(=O)O)c2ccccc2)C(=O)C1=O was run?
Answer: 3.06%

Question: How did the activity change, negative = cytotoxicity turn out when C[C@@H]1O[C@@H](O[C@@H]2[C@@H](O)[C@H](O[C@H]3[C@H](O[C@H]4CC[C@@]5(C)C(CC[C@]6(C)C5CC=C5[C@@H]7CC(C)(C)CC[C@]7(C(=O)O[C@@H]7O[C@H](CO)[C@@H](O)[C@H](O)[C@H]7O)CC[C@]56C)C4(C)C)O[C@H](C(=O)O)[C@@H](O)[C@@H]3O)OC[C@H]2O)[C@H](O)[C@H](O)[C@H]1O (some centres undefined) was run?
Answer: -3.66% [at 11.6 µM]

Question: With COC(=O)C1=COC(O[C@@H]2O[C@H](CO)[C@@H](O)[C@H](O)[C@H]2O)/C(=C\COC(=O)/C=C/c2ccccc2)C1CC(=O)OCCc1ccc(O)cc1 (some centres undefined) as the compound, how does the “activity change, negative = cytotoxicity” value read?
Answer: -0.824% [at 25.3 µM]

Question: How did the “activity change, negative = cytotoxicity” value turn out when C=CC(C)(O)CC/C=C(\C)C1CC=C(C)C(=O)O1 (centres undefined) was run?
Answer: -2.19%

Question: COc1cc(/C=C/C(=O)OC[C@H]2O[C@@H](OC3CC(C)=C(C(=O)O)C(C)(C)C3)[C@H](O)[C@@H](O)[C@@H]2O)cc(OC)c1O (some centres undefined) was tested. Which “activity change, negative = cytotoxicity” value did it give?
Answer: 9.48% [at 25.3 µM]

Question: How did the “activity change, negative = cytotoxicity” value turn out when CC1(C)C[C@H](O)C[C@@]2(C)[C@H]1[C@H](O)C=C1COC(=O)[C@@]12O was run?
Answer: 0%

Question: O=C(O)Cc1cn([C@@H]2O[C@H](CO)[C@@H](O)[C@H](O)[C@H]2O[C@@H]2O[C@H](CO)[C@@H](O)[C@H](O)[C@H]2O)c2ccccc12 was tested. Which “activity change, negative = cytotoxicity” value did it give?
Answer: -2.02% [at 25.3 µM]

Question: C=C1CC[C@@]2(OC1)O[C@H]1CC3[C@@H]4CC=C5C[C@@H](O)C[C@@H](O[C@@H]6OC[C@H](O)[C@H](O)[C@H]6O[C@@H]6O[C@@H](C)[C@H](O)[C@@H](O)[C@H]6O)[C@]5(C)C4CC[C@]3(C)[C@H]1[C@@H]2C (some centres undefined) was tested. Which “activity change, negative = cytotoxicity” value did it give?
Answer: -1.53% [at 25.3 µM]

Question: How did the “activity change, negative = cytotoxicity” value turn out when CC(C)CC(NC(=O)OCc1ccccc1)C(=O)NC(CC(C)C)C(=O)NC(CCC(=O)O)C(=O)Nc1ccc2ccccc2c1 (stereo not drawn) (Cbz-Leu-Leu-Glu-βNA; configuration not given here) was run?
Answer: 11.4%

Question: For OC[C@@]1(O)CO[C@H](OC[C@H]2O[C@@H](OC(CCCCc3ccc(O)cc3)CCc3ccc(O)cc3)[C@H](O)[C@@H](O)[C@@H]2O)[C@@H]1O (some centres undefined), which “activity change, negative = cytotoxicity” value is on record?
Answer: 3.88% [at 25.3 µM]

Question: For Nc1ccc(-n2nc(C(F)(F)F)cc2C(F)(F)F)cc1, which “activity change, negative = cytotoxicity” value is on record?
Answer: 1.12%

Question: Which “activity change, negative = cytotoxicity” value does the source give for C/C(=C\C(=O)C[C@@]12C(=O)O[C@]3(C)CC[C@H]1C[C@H]23)C(N)=O here?
Answer: 6.1%

Question: Which “activity change, negative = cytotoxicity” value does the source give for Nc1ncnc2c1C(=O)N(c1ccc(C3CCC(CC(=O)O)CC3)cc1)CCO2 (centres undefined) here?
Answer: 12.8%

Question: COC1OC(=O)C2=C1C1(C)CCCC(C)(C)C1CC2O (centres undefined) was tested. Which “activity change, negative = cytotoxicity” value did it give?
Answer: 1.52%

Question: How did the “activity change, negative = cytotoxicity” value turn out when C=C(CC/C=C(\C)C(=O)O)C1(O)CC=C(C)CC1 (centres undefined) was run?
Answer: 1.08%

Question: For CC(C)Oc1ccc(-c2nc(-c3cccc4c3CCC4NCCC(=O)O)no2)cc1C#N (centres undefined), which “activity change, negative = cytotoxicity” value is on record?
Answer: 2.92%

Question: With C=C1CC[C@@]2(OC1)O[C@H]1CC3[C@@H]4CC=C5C[C@H](O[C@H]6OC[C@@H](O)C(O)[C@@H]6O[C@@H]6O[C@@H](C)[C@H](O)[C@@H](O[C@@H]7O[C@H](CO)[C@@H](O)[C@H](O)[C@H]7O)[C@H]6O)C[C@@H](O)[C@]5(C)C4CC[C@]3(C)[C@H]1[C@@H]2C (some centres undefined) as the compound, how does the activity change, negative = cytotoxicity read?
Answer: 12.1% [at 11.6 µM]

Question: How did the “activity change, negative = cytotoxicity” value turn out when CC(C)c1cc2c(c(O)c1O)[C@@]13CCCC(C)(C)C1[C@@H](O)[C@@H]2OC3=O (some centres undefined) was run?
Answer: 1.59% [at 38.5 µM]

Question: For COc1cccc(C)c1C(=O)O[C@@H]1C[C@H](O[C@H]2[C@H](O)C[C@H](O[C@@H]3CCC[C@H]4[C@H]3C=C[C@@H]3CCCC/C=C/[C@H]5C=C(C(=O)O)[C@@H](C)C[C@@]56OC(=O)C(=C6O)OC(=O)[C@@]34C)O[C@@H]2C)O[C@H](C)[C@H]1O, which activity change, negative = cytotoxicity is on record?
Answer: 1.33% [at 11.6 µM]

Question: How did the activity change, negative = cytotoxicity turn out when CC(=O)OC1C(CO)OC(O[C@H]2[C@H](OC(=O)[C@]34CCC(C)(C)C[C@H]3C3=CCC5[C@@]6(C)CC[C@H](O[C@@H]7O[C@H](C(=O)O)[C@@H](O)[C@H](O[C@@H]8OC[C@@H](O)[C@H](O)[C@H]8O)[C@H]7O[C@@H]7O[C@H](CO)[C@H](O)[C@H](O)[C@H]7O)[C@@](C)(C=O)C6CC[C@@]5(C)[C@]3(C)C[C@H]4O)O[C@H](C)[C@H](OC3OC(C)C(OC4OCC(O)C(O)C4O)C(O)C3O)[C@@H]2O)C(O)C1O (some centres undefined) was run?
Answer: -1.51% [at 6.55 µM]

Question: Which “activity change, negative = cytotoxicity” value does the source give for CC(C)=CCC/C(C)=C/CO[C@@H]1O[C@H](CO[C@@H]2O[C@@H](CO)[C@H](O)[C@H]2O)[C@@H](O)[C@H](O)[C@H]1O here?
Answer: 1.79% [at 25.3 µM]

Question: Which “activity change, negative = cytotoxicity” value does the source give for O=C(c1ccc(Cl)c([N+](=O)[O-])c1)N1CCN(c2ccccc2F)CC1 here?
Answer: 4.16%

Question: How did the “activity change, negative = cytotoxicity” value turn out when COc1cc(O)c2c(c1Cl)CC(C)OC2=O (centres undefined) was run?
Answer: 4.36%

Question: CCCCNc1nc(N)c2[nH]c(=O)n(Cc3ccc(OCCN(C)C)nc3)c2n1 was tested. Which “activity change, negative = cytotoxicity” value did it give?
Answer: 7.75%

Question: CC(O)C(=O)/C=C/C=C/C(=O)OC1C=C2COC(=O)C2(O)C2(C)CCCC(C)(C)C12 (centres undefined) was tested. Which “activity change, negative = cytotoxicity” value did it give?
Answer: 6.19% [at 25.3 µM]

Question: With CC1(C)CC[C@]2(C(=O)O)CC[C@]3(C)C(=CCC4[C@@]5(C)CC[C@H](O[C@@H]6O[C@H](C(=O)O)[C@@H](O)[C@H](O[C@@H]7O[C@H](CO)[C@H](O)[C@H](O)[C@H]7O)[C@H]6O[C@@H]6O[C@H](CO)[C@@H](O)[C@H](O)[C@H]6O)C(C)(C)C5CC[C@]43C)[C@@H]2C1 (some centres undefined) as the compound, how does the activity change, negative = cytotoxicity read?
Answer: -1.9% [at 6.55 µM]

Question: For CC(=O)OC(C)(C)/C=C/C(=O)[C@](C)(O)C1[C@H](O)C[C@@]2(C)[C@@H]3CC=C4[C@@H](C[C@H](O[C@@H]5O[C@H](CO)[C@@H](O)[C@H](O)[C@H]5O)C(=O)C4(C)C)[C@]3(C)C(=O)C[C@]12C (some centres undefined), which “activity change, negative = cytotoxicity” value is on record?
Answer: 10.4% [at 25.3 µM]

Question: CC1=CC(=O)CC(C)(C)[C@@]1(O)/C=C/C(C)O[C@@H]1O[C@H](CO)[C@@H](O)[C@H](O)[C@H]1O (some centres undefined) was tested. Which “activity change, negative = cytotoxicity” value did it give?
Answer: -10.2% [at 25.3 µM]

Question: Which “activity change, negative = cytotoxicity” value does the source give for CC(C)C1NC(=O)C(CC2(O)c3ccccc3N3C(=O)C(Cc4ccccc4)NC32)NC1=O (centres undefined) here?
Answer: -3.77% [at 25.3 µM]

Question: How did the “activity change, negative = cytotoxicity” value turn out when OC[C@@]1(O)CO[C@H](OC[C@H]2O[C@@H](OC(CCCCc3ccc(O)cc3)CCc3ccc(O)cc3)[C@H](O[C@H]3OC[C@](O)(CO)[C@H]3O)[C@@H](O)[C@@H]2O)[C@@H]1O (some centres undefined) was run?
Answer: -0.192% [at 25.3 µM]

Question: For COC(=O)c1c(CC=C(C)C)c(OC2OC(CO)C(O)C(O)C2O)c2ccccc2c1OC1OC(CO)C(O)C(O)C1O (centres undefined), which “activity change, negative = cytotoxicity” value is on record?
Answer: 6.74% [at 25.3 µM]

Question: C[C@]1(O)CC[C@@H]2C(C(=O)O)=CO[C@@H](O[C@@H]3O[C@H](COC(=O)/C=C/c4ccc(O)c(O)c4)[C@@H](O)[C@H](O)[C@H]3O)[C@@H]21 was tested. Which “activity change, negative = cytotoxicity” value did it give?
Answer: -1.14% [at 25.3 µM]

Question: CC(C)(O)C1CC=C(C(=O)OC[C@H]2O[C@@H](Oc3cc(C(=O)O)cc(O)c3O)[C@H](O)[C@@H](O)[C@@H]2O)CC1 (some centres undefined) was tested. Which “activity change, negative = cytotoxicity” value did it give?
Answer: 4% [at 25.3 µM]

Question: For COc1cc2c(cc1O)CC(O)(CO)C(CO)C2c1ccc(OC2OC(CO)C(O)C(O)C2O)c(OC)c1 (centres undefined), which “activity change, negative = cytotoxicity” value is on record?
Answer: -3.99% [at 25.3 µM]

Question: With O=C(O)CC/C=C\C[C@H]1CO[C@@H](c2ccccc2Cl)O[C@H]1c1ccccc1O as the compound, how does the “activity change, negative = cytotoxicity” value read?
Answer: 5.55%
